# G9a block – qHTS Assay for Inhibitors of Histone Lysine Methyltransferase G9a; Histone-lysine N-methyltransferase EHMT2 (Homo sapiens), Q96KQ7; G9a H3K9 monomethylation, AlphaScreen, 2 h; Potency, µM (doses to about 102 µM), without a hit: at the highest dose activity, negative = inhibition, usual class: inhibitors; 350,000 compounds, 8.8% hits; AID 504332, 2011; also: % is scaled to controls: 0 for no effect and ±100 for the full control effect; nearly all actives have a fitted effect of over 75% in size
# Target sequence (Q96KQ7 913-1193 limits assumed): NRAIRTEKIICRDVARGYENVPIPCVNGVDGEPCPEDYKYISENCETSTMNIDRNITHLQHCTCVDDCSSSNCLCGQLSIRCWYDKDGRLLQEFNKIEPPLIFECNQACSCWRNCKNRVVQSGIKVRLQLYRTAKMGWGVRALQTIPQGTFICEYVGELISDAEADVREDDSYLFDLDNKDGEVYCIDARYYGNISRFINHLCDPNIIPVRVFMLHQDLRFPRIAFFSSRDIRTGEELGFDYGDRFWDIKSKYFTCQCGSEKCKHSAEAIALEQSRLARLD
#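 Readings reflect AlphaScreen signal from monomethyl-H3K9 antibody detection. HMT at 20 nM; substrate b-H3K9 500 nM; cofactor SAM 20 uM; 2 h RT reaction; compounds tested as titrations in qHTS with 15 min preincubation.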
# HP1b binding inh – HTS for Inhibitors of HP1-beta Chromodomain Interactions with Methylated Histone Tails; Chromobox protein homolog 1 (Homo sapiens), P83916; AlphaScreen HP1-beta / biotin-H3K9me3 peptide binding; Potency, µM (top dose mostly 114 µM), for the others: at the top dose activity change, negative = inhibition, most hits filed as inhibitors; 390,000 compounds, 0.56% hits; also: nearly all actives have a fitted effect of over 70% in size
# Target sequence (P83916 whole entry, looked up): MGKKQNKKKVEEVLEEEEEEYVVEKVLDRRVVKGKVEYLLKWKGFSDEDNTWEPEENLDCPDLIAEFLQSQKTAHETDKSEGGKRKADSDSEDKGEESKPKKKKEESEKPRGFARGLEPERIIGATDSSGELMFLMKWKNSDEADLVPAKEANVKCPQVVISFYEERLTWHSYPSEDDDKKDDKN
#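 AlphaScreen: HP1-beta (50 nM) preformed 30 min with biotin-H3(1-18)K9me3 peptide (50 nM) in PBS pH 7.4, 0.01% Tween-20. Compound added for 30 min at RT, then streptavidin donor/nickel chelate acceptor beads (10 ug/mL) for 30 min.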
# BAZ2B inh – qHTS Assay for Inhibitors of BAZ2B. Bromodomain adjacent to zinc finger domain protein 2B (Homo sapiens), Q9UIF8. 360,000 compounds, 4.4% hits. AlphaScreen BAZ2B-H3K14Ac peptide displacement. Potency, µM (series often up to 114 µM), without a hit: top-dose activity change, negative = inhibition, most hits filed as inhibitors; also: % is scaled to controls: 0 for no effect and ±100 for the full control effect; nearly all actives have a fitted effect of over 60% in size
#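 AlphaScreen displacement: compounds (up to 110uM) incubated 30 min at room temperature with a preformed 50 nM BAZ2B/50 nM biotinylated H3K14Ac peptide complex in PBS pH 7.4 with Tween-20. Donor and acceptor beads at 10 ug/mL final added, 20 min light-protected before reading.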
# PLK1 PBD block – qHTS for Inhibitors of PLK1-PDB (polo-like kinase 1 - polo-box domain): Primary Screen; Serine/threonine-protein kinase PLK1 (Homo sapiens), P53350; Plk1 PBD binding of FITC phosphopeptide, fluorescence polarization; Potency, µM, for the others: max response, negative = inhibition, most hits filed as inhibitors; 360,000 compounds, 2.8% hits; also: series mostly up to about 57 µM; % is scaled to controls: 0 for no effect and ±100 for the full control effect; nearly all actives have a fitted effect of over 65% in size
# Sfp inh – qHTS Assay for Inhibitors of Bacillus subtilis Sfp phosphopantetheinyl transferase (PPTase). Potency, µM, inactives show largest response in the series, negative = inhibition, actives largely listed as inhibitors. AID 1490, 2009. 310,000 compounds, 3.5% hits. 4'-phosphopantetheinyl transferase ffp (Bacillus subtilis), Q9F4F7. Biochemical Sfp PPTase activity, qHTS;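 also: the enzyme is Sfp with the accession as filed and its product quenches rhodamine fluorescence; 0% = enzyme reaction without inhibitor and -100% = no enzyme wells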
#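 Reaction rates are the 30-min fluorescence difference (ex 525, em 598 nm) in wells containing 15 nM Sfp, 5 uM rhodamine-CoA and 12.5 uM BHQ-2-YbbR at pH 7.6 with 10 mM MgCl2.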
# JMJD2A Tudor – qHTS Assay for Inhibitors of JMJD2A-Tudor Domain. AlphaScreen JMJD2A-Tudor / H3K4me3 peptide binding. Potency, µM (doses to about 114 µM), for the others: at the top dose activity change, negative = inhibition, hits mostly inhibitors. 390,000 compounds, 4.4% hits. AID 504339, 2011; also: % is scaled to controls: 0 for no effect and ±100 for the full control effect; nearly all actives have a fitted effect of over 50% in size
# An asterisk follows results filed as active; u = inconclusive; x = no result given; ! = a repeat was not active; [ ] = another dose, or the depositor's remark. Compounds with a hit are over-represented: about 12% of the library has one in this group of screens. Calls follow the shape of the dose curve; as a rule, active = well fitted curve in the direction sought with a large enough effect; inconclusive = small, poorly fitted or top-dose-only effect, or another doubt; inactive = no such curve, though single readings can be large; an effect the other way counts as inactive or inconclusive. Potency is read from the fitted curve at half-maximal effect.
SMILES,G9a block,HP1b binding inh,BAZ2B inh,PLK1 PBD block,Sfp inh,JMJD2A Tudor
Nc1c(C(=O)Nc2ccc(Br)cc2F)sc2nc3c(cc12)N1CCC3CC1,u,39.6%,-3.2%,x,x,u
Cc1ccc(C)c(N2CCN(C(=O)C3CCN(Cc4nc(-c5cccc(Cl)c5)oc4C)CC3)CC2)c1,u,-22.9%,8.91µM*,x,x,39.8µM*
Cc1cc(/C=C2\C(=O)NC(=O)N(c3ccc(F)cc3)C2=O)c(C)n1-c1cccc(C(=O)O)c1,35.5µM*,6.5%,-36.5%,16.8µM*,-15.8%,-25.9%
CCOC(=O)[C@]12Cc3cc(OC)ccc3[C@H]1N(CCC(=O)OC)C(=O)c1cc(OC)ccc12,x,x,x,13.4µM*,x,x
Clc1ccccc1Cl,21.2%[59 µM],x,x,x,15.1%,x
O=C(c1ccccc1F)c1cn(CC(=O)N2CCOCC2)c2ccccc12,17.1%,-9.3%,2.5%,u,22.2%,u
CN1C(=O)CCS(=O)(=O)[C@@H]1c1ccc(Cl)cc1,4.6%[21.5 µM],x,x,x,14.2%,x
Cn1c(=O)oc2cc(S(=O)(=O)N3CCCC(C(=O)NCc4ccccc4Cl)C3)ccc21 (stereo not given),5.5%[59 µM],42.8%,-1.4%,x,x,-1.7%
NS(=O)(=O)c1ccc(-c2ccc(C=C3C(=O)NC(=S)NC3=O)o2)cc1,2.51µM*,x,50.1µM*,x,12.6µM*,x
CCOC(=O)[C@]12Cc3c(cc(OC)c(OC)c3OC)[C@H]1N(Cc1ccccc1)C(=O)c1ccccc12,x,14.0%,x,-2.9%,x,-26.8%
Cc1ccc(/C=C2/C(=O)NC(=O)N(C)C2=O)cc1,-26.5%[59 µM],20.3%,-33.3%,10.6µM*,u,-14.4%
CCOc1ccccc1NC(=O)c1sc2nc3c(cc2c1N)CN(Cc1ccccc1)CC3,u,53.1%,-1.7%[57.1 µM],x,x,-0.3%
Cc1[nH]n(-c2ccccc2)c(=O)c1C(c1ccc([N+](=O)[O-])cc1)c1c(C)[nH]n(-c2ccccc2)c1=O,11.2µM*,35.5µM*,39.8µM*,7.52µM*,-11.4%,17.8µM*
CCOc1ccc(C(=O)OC2CC3CCC(C2)N3C)cc1 (stereo not given),-1.0%,29.4%,-18.1%,-1.1%,-4.9%,-17.6%
CCOC(=O)[C@]12Cc3ccsc3[C@H]1N(Cc1ccccc1)C(=O)c1ccccc12,x,59.6%,x,-14.6%,x,5.7%
CC12CN3CC(C)(CN(C1)P3(=O)Oc1ccccc1)C2=O (stereo not given),39.8µM*,2.2%,-5.6%,3.4%,-0.7%,-33.1%
CCOP(=S)(OCC)Oc1nc(Cl)c(Cl)cc1Cl,-3.0%[0.501 µM],93.2%,107.5%,29.9µM*,35.5µM*,77.2%
O=S1(=O)N(CCN2CC=C(c3c[nH]c4cc(F)ccc34)CC2)c2cccc3c2N1CCC3,29.9µM*!,-16.7%,u,1.6%,x,u
CC(C)CC1(CCc2ccccc2)C(=O)NC(=O)NC1=O,x,40.5%,x,2.3%,x,3.5%
CC(C)(C)CC(C)(C)c1ccc(O)cc1,x,x,x,x,28.1%,x
CCOC(=O)c1cc(C)sc1/N=C/C1C(=O)NC(=S)NC1=O,39.8µM*,-16.0%,-33.4%,5.32µM*,20µM*,u
Cc1ccc(N2C(=O)NC(=O)/C(=C/C=C/c3ccco3)C2=O)cc1,u,12.3%,-25.7%,u,50.1µM*,-20.2%
O=C(COc1ccccc1)N1CCN(Cc2c[nH]c3ccccc23)CC1,12.6µM*,-17.6%,x,0.1%,1.1%,7.94µM*
O=[N+]([O-])c1ccc(C(c2ccc([N+](=O)[O-])cc2)c2ccc([N+](=O)[O-])cc2)cc1,x,-20.2%[57 µM],x,-4.7%,x,u
Cc1ccc(Cl)cc1N1CCN(C(=O)C2CCN(Cc3nc(-c4ccc(Cl)cc4)oc3C)CC2)CC1,u,-15.6%,8.91µM*,x,x,u
SMILES,G9a block,HP1b binding inh,BAZ2B inh,PLK1 PBD block,Sfp inh,JMJD2A Tudor
O=C(C[N+]12CCC(CC1)C(CO)C2)c1ccc([N+](=O)[O-])cc1 (stereo not given),35.5µM*,53.6%,-13.1%,2.1%,5.4%,-7.5%
Clc1cccc(N2CCNCC2)c1Cl,3.3%[59 µM],30.4%,-0.5%,-4.0%,16.3%,-2.3%
CCN1CCN(Cc2ccc(C)cc2)CC1,u,36.1%,-3.7%,-0.7%,12.7%,1.5%
CCCCN1C(=O)/C(=C/C=C/c2ccco2)C(=O)NC1=S,7.94µM*,35.5µM*,35.5µM*,1.06µM*,28.2µM*,22.4µM*
Cn1cc(C=C2C(=O)NC(=O)NC2=O)c2ccccc21,-24.4%,27.7%,-8.1%,23.8µM*,-28.0%,u
COc1c(/C=C2/C(=O)NC(=O)N(C)C2=O)c(CCN(C)C(=O)c2ccccc2)cc2c1OCO2,6.8%,39.9%,-26.2%,26.7µM*,7.9%,-2.0%
N#CC(O[C@@H]1OC(COC2OC(CO)C(O)C(O)[C@@H]2O)C(O)C(O)C1O)c1ccccc1 (stereo not given in full),-38.3%[2.33 µM],x,x,x,24.5%,x
CC(C)c1ccc(N2C(=O)NC(=O)/C(=C/C=C/c3ccco3)C2=O)cc1,50.1µM*,-5.9%,u,0.67µM*,-11.9%,u
COC(=O)CCCCC1SCC(NC(=O)c2ccccc2)C1Cl (stereo not given),-41.3%,35.6%,79.4µM*,-6.2%,0.0%,-11.7%
O=C(Cc1ccccc1)N1CCN(Cc2ccc(Cl)cc2)CC1,x,u,x,-11.3%,x,10µM*
CCC(=O)Nc1nc2ccccc2n1CCN(C)C,31.6µM*,-11.2%,u,-2.6%,-12.9%,39.8µM*
CC1(C)CC(=O)CC(C)(C)N1O,x,x,x,4.6%,x,x
O=C1CCC[C@H]2[C@H]3CCCN4CCCC(=CN12)[C@@H]34,x,x,x,x,-17.0%,x
CON(C)C(=O)Nc1ccc(Br)c(Cl)c1,x,x,x,x,-8.4%,x
O=P(O)(O)CCCl,x,x,x,x,2.2%,x
CCOC(=O)c1c(NC(=O)c2ccc(OC)cc2)sc2c1CCCCC2,u,57.0%,2.8%,x,x,18.0%
O=c1[nH]c(=S)n(C2CC2)c(O)c1/C=N/Nc1cccc2ccccc12,1.41µM*,2.7%,u,-6.7%,20µM*,u
O=C(O)C1Sc2[nH]c(=O)sc2C2c3cc(Cl)ccc3OC(=O)C12 (stereo not given),28.2µM*,-15.6%,u,u,50.1µM*,u
C[C@]12CCC3C(C=CC4=CC(=O)CC[C@]43C)C1CC[C@]2(O)CCC(=O)O (stereo not given in full),5.7%[2.33 µM],x,x,x,7.9%,x
CCC[C@H](N[C@@H](CCC)[C@H](O)c1ccccc1)[C@H](O)c1ccccc1,x,-6.9%,x,-13.0%,x,-8.8%
